# Measurements taken from PubChem BioAssay (Tox21).
# Results filed as inconclusive are left out. Where a call stands in place of a potency, no number is given. Activity calls are given as the source filed them. The call rests on the fitted dose curve; in most records, active means well fitted cell-killing curve with a large enough effect in the repeat runs; inconclusive means weak or mixed curves, or effect the other way; inactive means flat fitted curve, though single readings scatter.
# Assay: qHTS RealTime-Glo MT Cell Viability Assay in HEK293 cells - 8 hour (AID 1224887); further: nearly all actives have a fitted effect of over 50% in size; on activity change, negative = cytotoxicity: top concentration of the series differs between compounds
# Conditions: RealTime-Glo luminescence; series mostly up to 76.8 µM
# Text: U.S. Tox21 Program National Center for Advancing Translational Sciences [NCATS] NIH Chemical Genomics Center [NCGC] U.S. Environmental Protection Agency [EPA] National Institutes of Environmental Health Sciences [NIEHS] National Toxicology Program [NTP] U.S. Food and Drug Administration [FDA] Tox21 Assay Overview: Measure of cell viability is critical in the cell-base assay. Analysis of cell viability is necessary for the characterization of cell responses to cytotoxic drugs and environmental stress. A RealTime-Glo MT Cell Viability Assay to monitor cell viability in real time of continues cell culture during 40 hours of compound treatment was used to screen Tox21 10K library compounds in Hek293 cells. The RealTime-Glo MT Cell Viability Assay is a nonlytic, homogeneous, bioluminescent method to measure cell viability in real time using a simple, plate-based method. The assay involves adding NanoLuc luciferase and a cell-permeant prosubstrate to cells in culture. Viable cells reduce the proprietary prosubstrate to generate a substrate for NanoLuc luciferase. This substrate diffuses from cells into the surrounding culture medium, where it is rapidly used by the NanoLuc Enzyme to produce a luminescent signal. The signal correlates with the number of viable cells, making the assay well suited for cytotoxicity studies.
# Tox21 Assay Protocol Summary: The mixture of Hek293 cell suspension and reagents were dispensed at 600cells/6 ul/well in 1536-well tissue culture treated black solid bottom plates using a Multidrop dispenser. After the assay plates were incubated at a 37 C/5% CO2 incubator for 5 hours, 23 nL of compounds dissolved in DMSO, positive and negative controls was transferred to the assay plate by a pintool work station. The plates were incubated at 37 C for 40 hours. The luminescence intensity were measured at 0h, 8h, 16h, 24h, 32h and 40h time points using ViewLux plate reader during compound treatment.
# Potency means the concentration at half of the fitted maximal effect.
Structure (SMILES),Potency,"activity change, negative = cytotoxicity"
NS(=O)(=O)c1ccc(NC(=O)CCC(=O)O)cc1,inactive,–
COc1cc2c(cc1OC)C(=O)CC2,inactive,–
CN1C(C)(C)CCCC1(C)C,inactive,–
CCOC(=O)c1ccc(OC(=O)CCCCCN=C(N)N)cc1,inactive,–
CN(C)c1ccc(C=O)cc1,inactive,–
C=C(C)C(=O)OCc1ccccc1,inactive,–
CCCN1C[C@H](CSC)C[C@@H]2c3cccc4[nH]cc(c34)C[C@H]21,inactive,–
O=C1c2ccccc2C(=O)N1CCl,inactive,–
CCCCCCCCSCC,inactive,–
CC(C)N(c1ccccc1)C(C)C,inactive,–
N#Cc1ccc(C(=O)O)cc1,inactive,–
CCN1CCc2nc(N)oc2CC1,inactive,–
O=C(CS(=O)Cc1ccco1)NC/C=C\COc1cc(CN2CCCCC2)ccn1 (stereo not given),inactive,–
FC(F)(F)c1ccccc1-n1ccnc1,inactive,–
CC(C)(C)c1cc(CCC(=O)NN)cc(C(C)(C)C)c1O,inactive,–
C[C@@H](Oc1ccc(CNC(=O)c2cccnc2Oc2ccc3c(c2)OCO3)c(F)c1)C(=O)O,inactive,–
CNS(=O)(=O)CCc1ccc2[nH]cc(C3CCN(C)CC3)c2c1,inactive,–
O=S(=O)(O)CCN1CCN(CCO)CC1,inactive,–
C[C@@H](O)[C@H]1C(=O)N2C(C(=O)O)=C(SCCN=CN)C[C@H]12,inactive,–
CCC(C=O)CC,inactive,–

Structure (SMILES),Potency,"activity change, negative = cytotoxicity"
C[C@H](CCC(=O)O)[C@H]1CC[C@H]2[C@@H]3C(=O)C[C@@H]4CC(=O)CC[C@]4(C)[C@H]3CC(=O)[C@]12C,inactive,–
O=C(O)c1ccc(Cl)cc1Cl,inactive,–
NC(CO)C(=O)NNCc1ccc(O)c(O)c1O (stereo not given),inactive,–
CC(C)(C)OC(=O)c1ccc(O)cc1,inactive,–
O=C(O)Cc1ccc(Cl)cc1Cl,inactive,–
COc1cc(N)ccc1C,inactive,–
CCOC(=O)c1ncn2c1CN(C)C(=O)c1cc(F)ccc1-2,inactive,–
Nc1cccc(O)c1,inactive,–
CCOc1cc([N+](=O)[O-])c(OCC)cc1N1CCOCC1,15.5 µM (active),–
C=Cc1ccccn1,inactive,–
COc1nccnc1NS(=O)(=O)c1ccc(N)cc1,inactive,–
CCCCC(CC)COCCO (stereo not given),inactive,–
CC(C)(C)c1nnc(NS(=O)(=O)c2ccc(N)cc2)s1,inactive,–
CC(C)CCCCOC(=O)c1ccccc1C(=O)OCCCCC(C)C,inactive,–
COP(=O)(OC)OC(c1ccc(Cl)cc1)P(=O)(OC)OC (stereo not given),inactive,–
CC(CC=O)CCCC(C)(C)O (stereo not given),inactive,–
Nc1ccc2cc(S(=O)(=O)O)cc(O)c2c1,inactive,–
Oc1cn2c(n1)Nc1ccc(Cl)c(Cl)c1C2,–,1.19% [at 15.8 µM] (inactive)
Oc1ccccc1-c1nnco1,inactive,–
CC/C=C\CC1=C(C)CCC1=O,inactive,–
